Active and inactive are the calls of the source. How the calls were made is not given here.
These compounds were tested against Pantothenate synthetase (Mycobacterium tuberculosis (strain ATCC 25618 / H37Rv)) (UniProt P9WIL5) (assay: Recombinant Mtb pantothenate synthetase (PanC) inhibitors, coupled enzyme, confirmatory (AID 375;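 further: 0% = full reaction with vehicle and 100% = no enzyme background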)). Settings: coupled enzyme assay; at 10 µM, hits give high values.
Sequence of Pantothenate synthetase (Mycobacterium tuberculosis (strain ATCC 25618 / H37Rv)) (P9WIL5 whole entry, looked up): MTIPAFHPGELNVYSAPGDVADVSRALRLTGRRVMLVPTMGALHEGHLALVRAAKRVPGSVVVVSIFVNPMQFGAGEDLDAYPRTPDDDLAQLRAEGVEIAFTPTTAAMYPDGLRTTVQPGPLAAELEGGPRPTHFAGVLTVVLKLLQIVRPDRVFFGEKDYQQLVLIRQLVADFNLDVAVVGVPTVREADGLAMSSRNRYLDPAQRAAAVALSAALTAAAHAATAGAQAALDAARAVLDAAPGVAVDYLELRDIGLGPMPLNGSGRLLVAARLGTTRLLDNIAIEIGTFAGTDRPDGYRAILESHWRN
With `O=C(Nc1ccc(CN2CCCCC2)cc1)c1ccc2c(c1)OCO2` the inhibition was 3% (inactive). `CC(CCC(=O)Nc1nncs1)C(=O)O` (stereo not given) was tested, and the inhibition was 1% (inactive). For `COc1cccc(C2=NOC(C(=O)N3CCN(c4ccccc4)CC3)C2)c1OC` (stereo not given), the inhibition was 1% (inactive). In the case of `COc1ccccc1NC(=O)CSc1nnc(-c2ccncc2)o1`, the inhibition is reported as 0% (inactive). `Nc1ccc(-n2c(N)c(C(=O)NCc3ccc4c(c3)OCO4)c3nc4ccccc4nc32)cc1` was tested, and the inhibition was 14% (inactive). In the case of `CC(=O)NCc1ccc(C(=O)CSc2nnc(-c3ccncc3)n2Cc2ccccc2)o1`, the inhibition is reported as 16% (inactive). `CCOc1ccccc1C1CC(c2ccc(Br)cc2)Nc2nc(N)nn21` (stereo not given) was tested, and the inhibition was 10% (inactive). For `COc1ccc(CCNS(=O)(=O)c2ccc(C(=O)NCc3ccco3)cc2)cc1OC`, the inhibition was 0% (inactive). `COC(=O)c1cc(OC)c(OC)cc1NC(=O)c1ccc(Br)o1` was tested, and the inhibition was 0% (inactive). In the case of `CC(C)CCNC(=O)NC(=O)COc1ccccc1C#N`, the inhibition is reported as 4% (inactive). For `CC(C)(C)c1cc(C(=S)N2CCN(CCO)CC2)cc(C(C)(C)C)c1O`, the inhibition was 5% (inactive). In the case of `c1ccc2c(c1)nc(NC1CCCCC1)c1nncn12`, the inhibition is reported as 0% (inactive). With `c1ccc(CC2CCN(c3nc4ccccc4n4nnnc34)CC2)cc1` the inhibition was 11% (inactive). In the case of `COc1ccc(OC)c(NC(=O)CCN2CCN(c3ccccc3F)CC2)c1`, the inhibition is reported as 4% (inactive). `COc1ccc2nc(SCC(=O)NC(C)C)[nH]c2c1` was tested, and the inhibition was 0% (inactive). `Cc1nnc(SCC(=O)NCCN2C(=O)CSC2=O)s1` was tested, and the inhibition was 7% (inactive). `CC(=O)[C@H]1CC[C@H]2[C@@H]3CCC4=CC(=O)CC[C@]4(C)[C@H]3CC[C@]12C` was tested, and the inhibition was 5% (inactive). `COc1ccccc1C(=O)NCC(c1cccnc1)N(C)C` (stereo not given) was tested, and the inhibition was 0% (inactive). For `COc1cccc(NC(=O)COc2ccccc2C(N)=O)c1`, the inhibition was 0% (inactive). In the case of `COC(=O)c1ccc2ncccc2c1`, the inhibition is reported as 0% (inactive). `CCSc1nnc(N2C(=O)CC(c3ccsc3)C3=C2CC(C)(C)CC3=O)s1` (stereo not given) was tested, and the inhibition was 0% (inactive). For `COc1ccccc1-c1noc(-c2cccnc2)n1`, the inhibition was 13% (inactive). With `CCOc1cc(NC(=O)c2ccco2)c(OCC)cc1NC(=O)CCc1ccc(OC)cc1` the inhibition was 3% (inactive). For `O=c1c2ccccc2nnn1CSc1nnc2sc3ccccc3n12`, the inhibition was 0% (inactive). `COCCCNC(=O)C(Cc1ccccc1)NS(=O)(=O)c1ccc2c(c1)c(=O)n(C)c(=O)n2C` (stereo not given) was tested, and the inhibition was 0% (inactive). `Cc1ccc(Nc2nc(CSc3nnc(-c4cccs4)o3)cs2)cc1` was tested, and the inhibition was 0% (inactive). In the case of `Cn1c(=O)cc(OCCCC(=O)Nc2ccc3c(c2)OCCO3)c2ccccc21`, the inhibition is reported as 1% (inactive). In the case of `CCOC(=O)c1c(NC(=O)CSc2nnc(-c3ccc(OC)cc3)o2)sc2c1CCC2`, the inhibition is reported as 3% (inactive). `Cc1ccc(-c2noc(CCC(=O)NCC3CCN(Cc4cccc(C)c4)CC3)n2)cc1` was tested, and the inhibition was 8% (inactive). In the case of `CC1=C(C(=O)N2CCOCC2)C(c2ccsc2)C2=C(CCCC2=O)N1` (stereo not given), the inhibition is reported as 0% (inactive). For `O=C1COc2ccc(C(=O)NCc3ccco3)cc2N1`, the inhibition was 0% (inactive). For `Cc1cccc(C)c1OCC(=O)Nc1cccc(NC(=O)c2ccco2)c1`, the inhibition was 12% (inactive). `O=C(CN(Cc1cccs1)C(=O)CNS(=O)(=O)c1ccccc1)NCc1ccco1` was tested, and the inhibition was 3% (inactive). `COc1ccc(-c2nnc(SCCC(=O)O)n2-c2ccccc2)cc1` was tested, and the inhibition was 0% (inactive). In the case of `Cc1ccc(-n2c(=O)[nH]c3c(C(N)=O)nc(CC(C)C)nc32)cc1`, the inhibition is reported as 0% (inactive). With `Cc1cccc(NC2SC(=O)N(c3ccccc3)C2=O)c1` (stereo not given) the inhibition was 0% (inactive). With `O=C(NCc1ccco1)C(c1ccco1)N(C(=O)Cn1nnc2ccccc21)c1ccc2c(c1)CCC2` (stereo not given) the inhibition was 0% (inactive). For `CCCCCCc1ccc(-c2ncc(N)cn2)cc1`, the inhibition was 0% (inactive). For `CCc1cc(-c2[nH]ncc2-c2ccc3c(c2)OCO3)c(O)cc1O`, the inhibition was 0% (inactive). In the case of `Cc1nc(SCC(=O)N2CCC(C(N)=O)CC2)n[nH]1`, the inhibition is reported as 0% (inactive).

Reference: PubChem BioAssay
